From publication PMC5540273 (PLoS ONE, 2017)

What was measured:
Details in all cases: concentration: 1 μM, replicates: in singlicate; n = 1
[1] = test system: T1, CTK
T1 construct: gene MATK

[2] = test system: DAPK1
[3] = test system: DAPK2
[4] = test system: DAPK3
[5] = test system: T2, DCAMKL1
T2 construct: gene DCLK1

[6] = test system: T3, DCAMKL2
T3 construct: gene DCLK2

[7] = test system: T4, DCAMKL3
T4 construct: gene DCLK3

[8] = test system: DDR1
[9] = test system: DDR2
[10] = test system: T5, DLK
T5 construct: gene MAP3K12

[11] = test system: T6, DMPK2
T6 construct: gene CDC42BPG

[12] = test system: DMPK
[13] = test system: T7, DRAK1
T7 construct: gene STK17A

[14] = test system: T8, DRAK2
T8 construct: gene STK17B

[15] = test system: DYRK1A
[16] = test system: DYRK1B
[17] = test system: DYRK2
[18] = test system: EGFR
[19] = test system: EIF2AK1
[20] = test system: EPHA1
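Further: KINOMEscan kinase panel screen.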

SMILES | %Inh [1] [%] | %Inh [2] [%] | %Inh [3] [%] | %Inh [4] [%] | %Inh [5] [%] | %Inh [6] [%] | %Inh [7] [%] | %Inh [8] [%] | %Inh [9] [%] | %Inh [10] [%] | %Inh [11] [%] | %Inh [12] [%] | %Inh [13] [%] | %Inh [14] [%] | %Inh [15] [%] | %Inh [16] [%] | %Inh [17] [%] | %Inh [18] [%] | %Inh [19] [%] | %Inh [20] [%]
CC(=O)c1c(C)c2cnc(Nc3ccn(C)n3)nc2n(C2CCCC2)c1=O | 0 | 0 | 0 | 3 | 0 | 100 | 0 | 0 | 0 | 64 | 1 | 0 | 0 | 0 | 13 | 0 | 0 | 5 | 0 | 4
CCCCc1nn2ncccc2c1-c1ccnc(NC2CC2)n1 [GW684374] | 0 | 20 | 0 | 12 | 0 | 0 | 0 | 67 | 23 | 35 | 0 | 0 | 0 | 0 | 12 | 3 | 6 | 26 | 0 | 11
Cc1cccc2c(-c3ccncn3)c(-c3ccc(F)cc3)nn12 [GW515532] | 0 | 6 | 0 | 0 | 0 | 0 | 1 | 43 | 16 | 25 | 24 | 0 | 0 | 0 | 23 | 0 | 13 | 47 | 0 | 16
CNc1cc(-c2ccc3c(N)n[nH]c3c2)nc(N)n1 [GSK2224810] | 0 | 18 | 17 | 37 | 16 | 0 | 28 | 0 | 13 | 29 | 10 | 0 | 95.3 | 77 | 64 | 43 | 90 | 17 | 0 | 9
CNc1nc(-c2ccc3c(N)n[nH]c3c2)cc(N2C[C@@H](C(=O)Nc3ccccc3)CC[C@H]2C)n1 [GSK2298859] | 0 | 11 | 30 | 43 | 53 | 11 | 76 | 6 | 8 | 11 | 13 | 0 | 97.6 | 80 | 15 | 0 | 10 | 31 | 0 | 14
O=c1cc(N2CCOCC2)nc2n(Cc3cccc(Cl)c3Cl)c3ccccc3n12 [GSK2299009] | 0 | 13 | 0 | 11 | 12 | 7 | 10 | 22 | 0 | 0 | 24 | 10 | 3 | 0 | 28 | 15 | 16 | 30 | 24 | 14
COC(=O)C(NC(=O)NC1CCN(c2ccnc(Nc3ccc(F)cc3)n2)C1)c1ccccc1 (stereo not drawn) [GSK1379712] | 0 | 15 | 0 | 25 | 17 | 12 | 0 | 0 | 39 | 0 | 1 | 0 | 2 | 0 | 0 | 17 | 13 | 23 | 0 | 10
COC(=O)C(Cc1ccccc1)NC(=O)NC1CCN(c2ccnc(Nc3ccc(F)cc3)n2)C1 (stereo not drawn) [GSK1379714] | 0 | 25 | 12 | 28 | 7 | 0 | 8 | 75 | 47 | 48 | 0 | 0 | 0 | 0 | 10 | 10 | 0 | 31 | 0 | 7
CCn1c(-c2c(N)noc2C)nc2cnccc21 [SB-737856] | 14 | 0 | 0 | 0 | 5 | 30 | 0 | 0 | 0 | 41 | 99.8 | 0 | 0 | 0 | 30 | 0 | 4 | 24 | 3 | 0
Cc1ccc(NC(=O)c2ccc(Cl)cc2)cc1-c1ccc(C(=O)Nc2ccncc2)cc1 [GSK1398467] | 0 | 12 | 0 | 34 | 3 | 0 | 0 | 89 | 36 | 0 | 0 | 0 | 5 | 0 | 4 | 0 | 0 | 33 | 0 | 19
Fc1ccc(-c2nc3n(c2-c2ccncc2)CCS3)cc1 [GI98581] | 0 | 0 | 0 | 0 | 0 | 21 | 30 | 54 | 54 | 26 | 82 | 16 | 0 | 0 | 15 | 13 | 24 | 32 | 0 | 8
COC(=O)c1cccc(NC(=O)NC2CCN(c3ccnc(Nc4ccc(OC)cc4)n3)C2)c1 (stereo not drawn) [GSK1379746] | 0 | 0 | 0 | 0 | 8 | 0 | 0 | 11 | 46 | 35 | 0 | 0 | 4 | 10 | 11 | 15 | 9 | 31 | 0 | 6
CC(=O)c1cccc(NC(=O)NC2CCN(c3ccnc(Nc4ccc(F)cc4)n3)C2)c1 (stereo not drawn) [GSK1379710] | 0 | 15 | 2 | 26 | 6 | 11 | 14 | 20 | 7 | 29 | 6 | 0 | 6 | 0 | 0 | 27 | 17 | 18 | 0 | 7
COc1nccc(-c2c(-c3ccc(F)cc3)ncn2CCCN2CCOCC2)n1 [SB-282852] | 22 | 5 | 0 | 22 | 35 | 0 | 11 | 0 | 35 | 18 | 0 | 8 | 0 | 0 | 0 | 61 | 10 | 8 | 8 | 0
O=C(Nc1n[nH]c2nc(-c3ccco3)c(Br)cc12)C1CCN(Cc2ccccc2)C1.O=C(O)[C@H](O)[C@@H](O)C(=O)O (stereo not drawn) [SB-742034] | 71 | 0 | 28 | 17 | 14 | 7 | 20 | 0 | 0 | 0 | 0 | 0 | 11 | 13 | 22 | 0 | 32 | 1 | 33 | 0
COc1ccc(Nc2nccc(N3CCC(NC(=O)c4cc5ccccc5s4)C3)n2)cc1 (stereo not drawn) [GSK1379738] | 0 | 0 | 0 | 25 | 14 | 0 | 0 | 80 | 23 | 28 | 7 | 0 | 0 | 0 | 15 | 0 | 0 | 0 | 0 | 17
O=C(Nc1n[nH]c2cc(-c3ccsc3)ccc12)C1CC1 [SB-732932] | 32 | 4 | 41 | 40 | 0 | 0 | 74 | 0 | 0 | 0 | 0 | 0 | 17 | 0 | 0 | 12 | 28 | 0 | 0 | 3
O=C(Nc1n[nH]c2nc(-c3cccs3)c(Br)cc12)C1CC1 [SB-735297] | 13 | 0 | 0 | 0 | 0 | 0 | 0 | 0 | 0 | 0 | 0 | 0 | 25 | 0 | 13 | 0 | 26 | 0 | 0 | 21
COc1ccc(CSc2nnc(-c3ccc4nccn4c3)o2)cc1C(F)(F)F | 0 | 0 | 0 | 1 | 8 | 0 | 0 | 13 | 0 | 0 | 2 | 41 | 31 | 0 | 41 | 41 | 0 | 4 | 7 | 0
CN1c2ccc(-c3ccc(C(N)=O)cc3)cc2-c2[nH]ncc2S1(=O)=O | 0 | 54 | 18 | 26 | 7 | 0 | 0 | 0 | 28 | 0 | 0 | 0 | 52 | 15 | 34 | 24 | 0 | 0 | 0 | 8
Nc1cccc(-c2ccc3c(N)n[nH]c3c2)n1 [GSK2192730] | 0 | 27 | 2 | 28 | 0 | 0 | 0 | 0 | 0 | 0 | 0 | 0 | 68 | 0 | 25 | 21 | 52 | 0 | 0 | 14
